# Measurements as given in ChEMBL document CHEMBL3988442, “University of Dundee, Small-Polar-MMV Screening Library” (2021).
# In all, about 48,000 compounds went through this assay and about 13,000 (27%) showed an effect of 50% or more. The list shows a part of the results.
# Tested on: Wolbachia pipientis
# Assay: Anti-Wolbachia Cell-Based Screen
# Type: functional
# Design: scale not given: in the data most compounds retested in dose-response had high values
# Conditions: 5 µM
row,SMILES,Percent Effect [%]
1,COCCOc1ccc(NC(=O)N(CCO)C2CC2)cn1,-3.493
2,CSc1sc(NC(=O)Cc2c(C)nc(C)[nH]c2=O)nc1C,-3.918
3,Cc1ccccc1C(=O)NCc1ccc(N2CCNC(=O)C2)cc1,3.423
4,COc1ccc2c(c1)CCCC2CC(=O)NCC(=O)O (centres undefined),-14.49
5,CN(C)CCOCC1CN(CC2CCOCC2)Cc2nnn(C)c21.O=C(O)C(F)(F)F.O=C(O)C(F)(F)F (centres undefined),0.5849
6,CC(NC(=O)Nc1ccc(F)c(F)c1)c1nc[nH]n1 (centres undefined),-17.28
7,CCn1nccc1CNc1[nH]cnc2nc(C)nc1-2,100.2
8,CC(C)(C)n1ccc(C(=O)N2CCCC(c3ncc[nH]3)C2)c1 (centres undefined),-9.494
9,Cc1ccc(C(=O)NC2CCN(C(=O)NCc3ccccn3)CC2)o1,118.1
10,CC(C)c1nc(N2CCC(N3CCCCCC3)CC2)c2cnn(C)c2n1,83.71
11,CCOc1cc(/C=C/c2ncc(C(=O)O)s2)cc(Br)c1OC,120.5
12,COCc1cccc(CNC(=O)CN2CCCC2c2noc(C)n2)c1 (centres undefined),-0.5396
13,O=C(NCC1(O)CCC1)c1c(O)cc(F)cc1F,120.5
14,COC(=O)CN(C(=O)c1ccoc1)c1cccc(F)c1,2.098
15,C[C@H]1CN(CC2CCOCC2)C[C@@]12CCN(Cc1cccnc1)C2=O.O=C(O)C(F)(F)F.O=C(O)C(F)(F)F,107.6
16,COC(=O)c1c(Cl)c(C)nc2onc(C)c12,101.9
17,CC(C)c1noc(CN2CCC3(CCCO3)CCC2=O)n1 (centres undefined),-7.858
18,Cc1csc(CNc2cnn(CC(F)(F)F)c2)n1,0.5328
19,CCOC(=O)N1CCN(C(=O)c2sc(-c3ccccc3)nc2C)CC1,-9.068
20,Cc1nc(NC(=O)CCOCC(F)(F)F)ccc1Br,7.301
21,CC(C)(C)c1ncc(C(=O)N2CCN(C(=O)c3ccc[nH]3)CC2)c(O)n1,-10.28
22,O=C(CC(F)(F)F)NCC(O)c1ccc2ccccc2c1 (centres undefined),-2.994
23,Cc1ccc(CC(=O)N2CCOC(c3ncc(CN(C)C)[nH]3)C2)s1 (centres undefined),104.7

row,SMILES,Percent Effect [%]
1,O=C(Cc1cccnc1)NC1CCCN(CCCc2ccccc2)C1 (centres undefined),124.1
2,Cn1ccnc1CN1C(=O)CO[C@H]2CN(CCCc3ccccc3)C[C@H]21,-23.58
3,CCNc1cc2c(nn1)CCN(C(=O)C1COc3ccccc3O1)C2 (centres undefined),-8.562
4,COCC(=O)N1CCC(C(=O)Nc2ccc(C(C)=O)cc2)CC1,-27.44
5,CNc1nccc(-c2cn(C)nc2C)n1,5.366
6,O=S(=O)(C1CC1)N1CCc2ncc(Cn3cccn3)n2CC1,-13.53
7,COCC(c1cccc(C(F)(F)F)c1)N(C)C(=O)c1cc(C)no1 (centres undefined),-19.18
8,CN1CC(C(=O)NCCc2ccc3c(c2)OCCO3)CC1=O (centres undefined),92.09
9,COc1ccc(NC(C)C(=O)NCCc2cccs2)cc1F (centres undefined),-5.142
10,CCc1nc(Cn2cncc(Br)c2=O)no1,3.979
11,CC(=O)N1Cc2ccccc2CC1C(=O)Nc1ccc(N(C)C)cn1 (centres undefined),-0.765
12,O[C@H]1[C@H](n2cc(-c3cncnc3)nn2)c2ccccc2C12CCNCC2,-31.96
13,Cc1nn(C(C)(C)C)c(=O)n1CC(=O)NCC(F)(F)F,1.676
14,CCN(C(=O)NCCc1cccc(F)c1F)C(C)CS(C)(=O)=O (centres undefined),8.569
15,Cc1ncsc1CN1CC[C@H]2OCC[C@@]2(C(=O)N2CCCO2)C1,-1.32
16,Cc1ccc2[nH]c(-c3cn(C4CCNCC4)nn3)nc2c1C,9.5
17,O=c1[nH]nc2c(N3CCCCCC3)nccn12,114.9
18,Fc1cnc(N2CCN(Cc3ccc(-c4cc[nH]n4)o3)CC2)nc1,10.27
19,CCC1=NC2(CCC(C(=O)Nc3ccc(C)nc3)CC2)C(=O)N1C (centres undefined),107.3
20,CSC1(CNC(=O)c2ccn(-c3ccccc3F)n2)CCOCC1,-3.806
21,CC(=O)Nc1ccc2c(c1)nc1n2[C@@H](CNCc2ccccc2)COC1,-2.529
22,COc1cccc(COCC(O)CN(C)c2ccc(C)cc2C)c1 (centres undefined),0.5373
23,CCc1nc(NCCCn2cccn2)c2c(n1)c(C)nn2C,10.76

row,SMILES,Percent Effect [%]
1,CN(Cc1ccc(F)cc1)C(=O)CN1CCCC(Cn2cncn2)C1 (centres undefined),-5.404
2,CCc1nnc(NC(=O)N(CCOC)Cc2ccc(C)o2)s1,-17.47
3,CCc1ncc(C(=O)NC(C)(C)CC)s1,-4.681
4,c1ccc(C(CNc2ncccn2)N2CCOCC2)nc1 (centres undefined),-6.458
5,CC(=O)NCC(=O)N1CCC2(CC1)NC(=O)CC2c1cnn(C)c1 (centres undefined),117.4
6,Cc1ccccc1SC1CCN(C(=O)C2CNC(=O)N2)CC1 (centres undefined),2.436
7,CN1CC(=O)N(c2cccc(F)c2)CC12CCN(Cc1ccco1)C2 (centres undefined),-8.082
8,CN1Cc2ccccc2CC2(CCN(C(=O)N3CCOCC3)CC2)C1=O,102.4
9,CNc1cccc(C2CCCN(C(=O)c3coc(C)n3)C2)n1 (centres undefined),115.1
10,COCc1cc(CNC(=O)c2c(O)cccc2O)n[nH]1,12.71
11,CCc1nc(CN(C)Cc2nc(-c3ccccc3Cl)oc2C)no1,-5.34
12,CN(c1ccc2ccccc2c1)S(=O)(=O)c1cc(C(=O)O)cs1,28.59
13,O=C(O)C(F)(F)F.O=C(c1cccs1)N1CC[C@@H]2CN(C3CCOCC3)CCO[C@@H]2C1,103
14,CCOCCC(=O)Nc1cc(C)cnc1OC,1.473
15,CC(C)N1CC(C(=O)N2CCN(CCn3cccc3)CC2)CC1=O (centres undefined),11.86
16,COCc1ncn2c1CN(S(=O)(=O)c1cccs1)CCC2,-6.89
17,CN(Cc1n[nH]c2c1CCC2)C(=O)c1cc(-c2cccn2C)n[nH]1,101.4
18,CCCC(=O)Nc1sc(C(=O)OCC)c(C)c1C#N,10.62
19,CCC(CO)N(Cc1ccco1)C(=O)c1cccnc1NC (centres undefined),-5.429
20,CC(=O)c1ccc(-c2cnn(CC(=O)Nc3cc(C)nn3C)c2)nc1,2.251
21,Cc1ncsc1C(=O)N1CCCC(c2nccn2Cc2cscn2)C1 (centres undefined),-18.71
22,COc1ncccc1C(=O)N1CCCC1c1c(C)n[nH]c1C (centres undefined),-9.272
23,COCCc1noc(CN2C(=O)OC[C@@H]2C(C)C)n1,-4.227
